In all, about 290,000 compounds went through this assay and about 2,300 (0.79%) were called active. No stated cut-off is given here; in the data, active means inhibition above about 22%; inactive means the rest. This excerpt belongs to a sample that is enriched for actives.
experiment: cytotoxicity in IEC-6 intestinal epithelial cells, primary screen, cytotoxicity control for KLF5 inhibitor project, cell-based, luminescence (AID 1825); conditions: IEC-6 cytotoxicity, luminescence viability; at 5 µM; hits give high values;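 further: 0% = plate median of test compound wells and 100% = cytotoxic reference compound wells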

SMILES	inhibition
COc1ccc2c(c1OC)C(=O)OC2Nc1nc(-c2ccccc2)cs1 (configuration not stated)	21.9% (active)
COc1ccc(-c2ccc(CCC(=O)O)n2NC(=O)c2ccc(C(C)(C)C)cc2)cc1	-6.8% (inactive)
CCOC(=O)C(C(=O)OCC)C(C#N)c1ccccc1 (configuration not stated)	3.7% (inactive)
O=S(=O)(NCCc1ccc(Cl)cc1)c1cccs1	6.4% (inactive)
O=C(CSc1ncn[nH]1)N/N=C/c1ccc(F)cc1	2.8% (inactive)
O=C(CN1C(=O)C2C3C=CC(C3)C2C1=O)NCCc1ccccc1Cl (configuration not stated)	-1.9% (inactive)
O=C(NCCc1nnc2ccc(SCC(=O)N3CCOCC3)nn12)c1ccccc1	-3.4% (inactive)
COc1ccc(Nc2oc(-c3ccccc3Cl)nc2C#N)cc1	26.1% (active)
CCOn1c(SC(C)C)nc2ccccc2c1=O	-3.8% (inactive)
O=[N+]([O-])c1cccc(Nc2c3ccccc3nc3ccccc23)c1	-0.9% (inactive)
Cc1cnc(C(=O)Oc2cccc(Cl)c2Cl)cn1	5.1% (inactive)
CC(=O)NC1=NN(C(C)=O)C(C)(c2ccc(C)cc2)S1 (configuration not stated)	-3.8% (inactive)
COc1cccc(CNC(=O)c2nnn(CC(=O)Nc3cc(Cl)ccc3C)c2N)c1	19.7% (inactive)
O=C(NC(Nc1nc2ccc([N+](=O)[O-])cc2s1)(C(F)(F)F)C(F)(F)F)c1ccccc1	28% (active)
COc1ccc(NC(=O)c2cccc3c2C(=O)N(CC2CCCO2)C3)cc1OC (configuration not stated)	-0.8% (inactive)
O=c1c2c(-c3ccccc3)ccnc2[nH]n1-c1ccccc1	-0.7% (inactive)
CCOC(=O)C1CCN(C(=O)/C=C/c2cc(OC)c(OC)c(OC)c2)CC1	-2.6% (inactive)
O=C(Cc1ccc([N+](=O)[O-])cc1)Nc1ccc(C(=O)N2CCOCC2)cc1	-2.8% (inactive)
CSc1nc2ccc(NC(=O)c3c(F)cccc3F)cc2s1	8.5% (inactive)
Cc1nn(CCCC(=O)NCc2ccccc2Cl)c(=O)c2nccn12	-5.6% (inactive)
CCOc1cc(C)c(S(=O)(=O)NCc2ccccn2)cc1C	4.3% (inactive)

SMILES	inhibition
CN1C(=O)[C@H]2[C@@H](C3CC3)N3C(=O)CN(Cc4ccccc4)C(=O)[C@@]3(C)[C@H]2C1=O	-1.7% (inactive)
O=c1oc2ccccc2cc1-c1cn(-c2ccccc2)c(=S)[nH]1	30.6% (active)
CCOC(=O)c1ccc(NC(=O)c2cccnc2)cc1	-6.9% (inactive)
O=C(OCc1ccc(-c2ccccc2)cc1)c1cccc(O)c1	-3.8% (inactive)
O=C(/C=C/Sc1ncn[nH]1)c1ccc(Cl)cc1	96.3% (active)
CC1(C)Cc2cccc(OCC(=O)N3CCN(c4ccc([N+](=O)[O-])cc4)CC3)c2O1	4.2% (inactive)
Cc1nc2sccn2c(=O)c1S(=O)(=O)NCCc1ccccc1	-0.1% (inactive)
CCOC(=O)[C@@H]1[C@H]2COc3ccc(Br)cc3[C@H]2N2C(=O)N(c3ccc(Cl)cc3)C(=O)[C@@]12C	-0.1% (inactive)
CCOC(=O)N1CCN(C(=O)c2cn(C)c3ccc(S(=O)(=O)N(CC)CC)cc3c2=O)CC1	-5.4% (inactive)
CCc1ccc(OCC2c3cc(OC)c(OC)cc3CCN2C(C)=O)cc1 (configuration not stated)	9% (inactive)
O=C(COC(=O)c1ccc(F)cc1)Nc1nc2ccc([N+](=O)[O-])cc2s1	-0.2% (inactive)
CN(C)c1nc(=Nc2cccc(Cl)c2)ss1	56.2% (active)
COC(=O)CSc1nnc(NC(=O)CCc2ccccc2)s1	8.2% (inactive)
CC(C)c1nc2ccc(C(=O)O)cc2[nH]1	-6% (inactive)
N#CC(C(=O)c1ccc(S(=O)(=O)N2CCCCCC2)cc1)c1nc2ccccc2[nH]1 (configuration not stated)	3% (inactive)
O=C1C(=O)N(CCCN2CCOCC2)C(c2ccc([N+](=O)[O-])cc2)/C1=C(\O)c1ccc2c(c1)OCCO2 (configuration not stated)	-1.8% (inactive)
O=C(CNC(=O)c1cccs1)N/N=C/c1cccc(Br)c1	-5.3% (inactive)
CC(=O)N(c1ccc2oc(=O)sc2c1)S(=O)(=O)c1ccc(C)cc1	-2.8% (inactive)
CC(C)(C)c1cc2cccnc2n1Cc1cccc(F)c1	-9.9% (inactive)
COc1ccc(C2=Nc3cc(C)ccc3OC2)cc1	-0.6% (inactive)
CCN(C(=O)COC(=O)c1ccc(COc2ccc3c(C)cc(=O)oc3c2)cc1)C1CCS(=O)(=O)C1 (configuration not stated)	-1.8% (inactive)

SMILES	inhibition
CCOC(=O)c1cnc(-n2nc(C)cc2C)nc1Nc1cccc(C(C)=O)c1	1.3% (inactive)
CSc1ncccc1C(=O)Nc1ccc(C)cn1	4.3% (inactive)
C/C(=N\NC(=O)CNc1cccc2ccccc12)c1ccc(Br)s1	0.2% (inactive)
Cc1cccc2c1N(CC(=O)OC(C)C)C(=O)C2=O	2.7% (inactive)
Cc1cc(C)n2nc(CNS(=O)(=O)c3c(F)c(F)c(F)c(F)c3F)nc2n1	31.5% (active)
COc1ccc2cc(S(=O)(=O)Nc3ccccn3)ccc2c1	1.9% (inactive)
O=C(Cc1cccs1)Nc1ccc([N+](=O)[O-])cc1	-0.5% (inactive)
CCN1/C(=C\c2ccc3ccccc3[n+]2CC)Sc2cc(C)ccc21	54.6% (active)
CCOC(=O)c1[nH]c2c(c1-c1ccccc1)C(=O)CC(c1ccc(Cl)cc1)C2 (configuration not stated)	2% (inactive)
Nc1c(C(=O)NCc2ccccc2)nnn1Cc1cccc(Cl)c1	24.6% (active)
CCN1CCN(CCNC(=O)c2ccc(/C=C3/Sc4ccccc4N(Cc4cccc(C)c4)C3=O)cc2)CC1	7.2% (inactive)
COC(=O)COc1ccc2c(=O)c(Oc3ccccc3Br)coc2c1	5.7% (inactive)
Cc1nc2ccccc2n1CC(O)c1ccccc1 (configuration not stated)	0% (inactive)
COc1cc(NS(=O)(=O)c2ccc3ccccc3c2)c2ncccc2c1	93.3% (active)
O=S(=O)(c1ccc(Br)cc1)n1ccc2ccccc21	3.2% (inactive)
CCN(C(=O)C1CCCN(c2nc(-c3ccc(OC)cc3)no2)C1)c1ccc(OC)cc1 (configuration not stated)	-1.6% (inactive)
CCC(C)N1CC(=O)N2Cc3[nH]c4ccccc4c3C[C@H]2C1=O (some centres not stated)	9.4% (inactive)
CCCC1=Nc2cc(C(=O)NCCN3CCCC3)ccc2Sc2ccccc21	-2.7% (inactive)
NS(=O)(=O)c1cccnc1Nc1cccc(Cl)c1	-0.6% (inactive)
CCOc1cccc(-n2nnnc2-c2ccc(OC)cc2)c1	58.4% (active)

Reference: PubChem BioAssay AID1825 (The Scripps Research Institute Molecular Screening Center, 2009)
